We go through 14 compounds from PubChem BioAssay (EPA / NIEHS).

Where “and” joins values, the source holds several entries; their conditions need not be identical. Equal values may be shown once. Inconclusive results are not listed. Calls of active or inactive are those of the source. How the source made its calls: active means hit-call score of the fitted dose curve at least 0.9, where 1 is the maximum; inconclusive means response in the unintended direction; inactive means score below 0.9.

Sequence of Nucleoli Translocation, AR (gene 367) (P10275 whole entry, looked up, the tested form may be a part): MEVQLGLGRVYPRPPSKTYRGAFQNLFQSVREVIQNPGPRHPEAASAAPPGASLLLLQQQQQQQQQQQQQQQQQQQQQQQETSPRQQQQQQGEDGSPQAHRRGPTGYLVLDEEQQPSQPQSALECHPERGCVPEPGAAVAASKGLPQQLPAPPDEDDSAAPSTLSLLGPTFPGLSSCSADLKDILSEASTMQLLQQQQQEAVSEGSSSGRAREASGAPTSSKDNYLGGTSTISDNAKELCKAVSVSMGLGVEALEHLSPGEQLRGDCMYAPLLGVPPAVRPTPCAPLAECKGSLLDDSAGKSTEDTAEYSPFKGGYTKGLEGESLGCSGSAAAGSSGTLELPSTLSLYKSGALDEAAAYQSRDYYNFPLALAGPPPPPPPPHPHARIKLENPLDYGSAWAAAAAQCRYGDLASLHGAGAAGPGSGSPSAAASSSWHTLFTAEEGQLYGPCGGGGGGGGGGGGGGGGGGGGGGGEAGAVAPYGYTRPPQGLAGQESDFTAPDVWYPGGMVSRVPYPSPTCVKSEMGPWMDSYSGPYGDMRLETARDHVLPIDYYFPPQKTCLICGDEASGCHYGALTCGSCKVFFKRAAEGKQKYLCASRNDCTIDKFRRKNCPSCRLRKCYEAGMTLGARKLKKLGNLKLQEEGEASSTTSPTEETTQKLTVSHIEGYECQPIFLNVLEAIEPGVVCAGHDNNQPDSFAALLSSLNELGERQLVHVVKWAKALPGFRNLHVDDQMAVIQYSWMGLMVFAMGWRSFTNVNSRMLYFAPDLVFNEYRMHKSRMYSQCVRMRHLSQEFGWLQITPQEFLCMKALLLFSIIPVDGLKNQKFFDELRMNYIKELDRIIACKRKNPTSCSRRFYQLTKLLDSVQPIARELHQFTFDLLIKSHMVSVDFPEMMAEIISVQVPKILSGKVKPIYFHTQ

This assay has as its target Nucleoli Translocation, AR (gene 367) (UniProt P10275). The assay can be described thus: UPITT_HCI_U2OS_AR_TIF2_Nucleoli_Antagonist: University of Pittsburgh U2OS Androgen Receptor-Transcriptional Intermediary Factor 2 (AR-TIF2) Antagonism High Content Imaging Assay for Nucleoli Translocation (AID 2283997). The source says:
UPITT_AR_TIF2_PPIB is a cell-based, high-content imaging assay that uses U2OS, a human osteosarcoma cell line, expressing a human androgen receptor fused to red fluorescent protein and the coactivator TIF2 fused to green fluorescent protein. UPITT_HCI_U2OS_AR_TIF2_Nucleoli_Antagonist is one of four assay components measured from the UPITT_AR_TIF2_PPIB assay. It is designed to make measurements of red fluorescence localized in the nucleolar region of the cell nucleus as detected with high-content fluorescent imaging.Data from the assay component UPITT_HCI_U2OS_AR_TIF2_Nucleoli_Antagonist was analyzed into 1 assay endpoint. This assay endpoint, UPITT_HCI_U2OS_AR_TIF2_Nucleoli_Antagonist, was analyzed in the positive analysis fitting direction relative to DHT as the baseline of activity. Using a type of binding reporter, measures of receptor for loss-of-signal activity can be used to understand the binding at the pathway-level as it relates to the gene AR.
Daughter plates containing 2 uL of 10 mM compounds in DMSO were prepared and replicated from the 384-well Library of Pharmacologically Active Compounds (LOPAC) master plates using the Bravo outfitted with a 384-well transfer head. Aluminum adhesive plate seals were applied with an Abgene Seal-IT 100 (Rochester, NY) plate sealer, and the plates were stored at -20 C in a Matrical MatriMinistore (Spokane, WA) automated compound storage and retrieval system. For screening, LOPAC daughter plates were withdrawn from -20C storage, thawed to ambient temperature, centrifuged 1-2 min at 50 g, and the plate seals were removed before the transfer of 98 uL of serum-free tissue culture medium (SFM) into wells using the BioTek Microflo liquid handler (BioTek, Winooski, VT) to generate a 200 uM intermediate stock concentration of library compounds (2.0% DMSO). The diluted compounds were mixed by repeated aspiration and dispensation using a 384-well P30 dispensing head on the Evolution P3 (EP3) liquid handling platform (PerkinElmer, Waltham, MA) and then 5 uL of diluted compounds was transferred to the wells of assay plates. In the LOPAC screen, compounds were individually tested at a final concentration of 20 uM (0.2% DMSO). After the diluted compounds had been transferred from the daughter plates to the primary HCS assay plates, aluminum adhesive plate seals were applied and the diluted daughter plates were stored frozen at -20C. To confirm active compounds identified in the primary screen, we withdrew the LOPAC daughter plates containing the 200 uM intermediate concentration of library compounds (2.0% DMSO) from -20C storage, thawed them to ambient temperature, centrifuged them for 1-2 min at 50 g, and removed the plate seals. A work list was generated to direct the Multiprobe Janus liquid handling platform (PerkinElmer) to cherry pick 75 uL from the wells of the diluted daughter plates that were flagged active in the primary screen and to reformat these into a 384-well plate hit confirmation daughter plate. Five microliters of primary HCS active compounds was then transferred into triplicate wells of assay plates using a 384-well P30 dispensing head on the Evolution P3 (EP3) liquid handling platform (PerkinElmer). […] Daughter plates containing 2 uL of the serially diluted compounds in DMSO were prepared and replicated from the 384-well serial dilution master plates using the Bravo outfitted with a 384-well transfer head. Aluminum adhesive plate seals were applied and plates were stored at -20C. […] The ImageXpress Ultra (IXU) platform (Molecular Devices LLC, Sunnyvale, CA) and The ImageXpress Micro (IXM) platform were used for imaging.
For the compound `ClC(Cl)=C(c1ccc(Cl)cc1)c1ccccc1Cl`, the AC50 was 50 µM (active) and 9.92 µM (active).

Regarding `CCCCCCCc1ccc(O)cc1`, the AC50 is 60.7 µM (active).

For `Clc1ccc(Oc2ccccc2)cc1`, the call was inactive.

`CC1(C)CN=C(NN=C(/C=C/c2ccc(C(F)(F)F)cc2)/C=C/c2ccc(C(F)(F)F)cc2)NC1`: the AC50 is 9.92 µM (active).

Turning to `[N-]=[N+]=[N-]`, the outcome was inactive.

Regarding `O=P(OCC(Br)CBr)(OCC(Br)CBr)OCC(Br)CBr` (centres undefined), the compound was classed as inactive.

In the case of `CCNc1nc(Cl)nc(NC(C)(C)C)n1`, the compound was called inactive.

Turning to `CO/N=C(/C(=O)OC)c1ccccc1COc1ccccc1C`, the compound was called inactive.

Regarding `ClC1=C(Cl)C2(Cl)C3C(Cl)C(Cl)CC3C1(Cl)C2(Cl)Cl` (centres undefined), the AC50 is 11.5 µM (active).

Consider `c1cc2c3c(cccc3c1)CC2`, for which the outcome was inactive.

In the case of `CCN(CC)c1ccccc1`, the compound was classed as inactive.

Take `CCCCN(CC)C(=O)SCCC`: the compound was called inactive.

On to `CCCCC(CC)COP(=O)(Oc1ccccc1)Oc1ccccc1` (centres undefined), for which the outcome was inactive.

Take `CC(C)(C)N(NC(=O)c1ccc(Cl)cc1)C(=O)c1ccccc1`: the outcome was inactive.
